# Test results from PubChem BioAssay (NCI).
# About 83,000 compounds went through this panel and 20% of them were active in at least one assay; those are over-represented in the sample as a whole.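 A percent growth of 40 corresponds to 60% growth inhibition; 0 means no net growth; -100 means all cells died. Active threshold: below 10.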 Active and inactive are the calls of the source.
# Tests used:
# Assay in all cases: NCI-60 one-dose screen, 48 h (100 = growth as untreated, 0 = no growth, -100 = all killed)
# NCI-H23 lung = conditions: 10 µM unless noted
# NCI-H226 lung = conditions: 10 µM unless noted
# NCI-H322M lung = conditions: 10 µM unless noted
# HOP-62 NSCLC = conditions: 10 µM unless noted
# NCI-H460 lung = conditions: 10 µM unless noted
# HOP-92 NSCLC = conditions: 10 µM
# NCI-H522 lung = conditions: 10 µM unless noted
# A549/ATCC NSCLC = conditions: 10 µM unless noted
# 786-0 renal = conditions: 10 µM unless noted
# COLO 205 colon = conditions: 10 µM unless noted
# DU-145 prostate = conditions: 10 µM unless noted
# K-562 leukemia = conditions: 10 µM unless noted
# MALME-3M melanoma = conditions: 10 µM unless noted
# MDA-MB-231 breast = conditions: 10 µM unless noted
# SF-268 CNS = conditions: 10 µM unless noted
# SF-295 CNS = conditions: 10 µM unless noted
# SF-539 CNS = conditions: 10 µM unless noted
# UACC-257 melanoma = conditions: 10 µM unless noted
SMILES,growth (NCI-H23 lung),growth (NCI-H226 lung),growth (NCI-H322M lung),growth (HOP-62 NSCLC),growth (NCI-H460 lung),growth (HOP-92 NSCLC),growth (NCI-H522 lung),growth (A549/ATCC NSCLC),growth (786-0 renal),growth (COLO 205 colon),growth (DU-145 prostate),growth (K-562 leukemia),growth (MALME-3M melanoma),growth (MDA-MB-231 breast),growth (SF-268 CNS),growth (SF-295 CNS),growth (SF-539 CNS),growth (UACC-257 melanoma)
N#Cc1cccc(NC(=O)c2cc(-c3ccc(F)cc3F)ccc2O)c1,2.72% (active),12% (inactive),10.8% (inactive),20.9% (inactive),5.69% (active),-24.7% (active),1.9% (active),11.3% (inactive),13.2% (inactive),95.2% (inactive),20.9% (inactive),11.8% (inactive),-9.34% (active),6.64% (active),18.7% (inactive),-16.9% (active),15.1% (inactive),-6.12% (active)
CCOP(=O)(OCC)OC[C@]12CCC(C)(C)C=C1[C@H]1CC[C@@H]3[C@@]4(C)CC[C@H](OP(=O)(OCC)OCC)C(C)(C)[C@@H]4CC[C@@]3(C)[C@]1(C)CC2,-38.4% (active),-72.3% (active),1.63% (active),-38.3% (active),-62.2% (active),-65.2% (active),-59.1% (active),-45.3% (active),-59.7% (active),-43.1% (active),-70.2% (active),4.74% (active),-12.8% (active),-55.2% (active),-59.7% (active),-66.2% (active),-84.1% (active),-8.01% (active)
N#Cc1cccc(CN2CCC3=C(C2)C(=O)N(Cc2ccc(Cl)cc2)C2=NCCN23)c1,30.8% (inactive),35% (inactive),50.8% (inactive),31.8% (inactive),15% (inactive),29% (inactive),23.1% (inactive),27.2% (inactive),44.7% (inactive),-41% (active),28.5% (inactive),23.3% (inactive),50.4% (inactive),31.7% (inactive),36% (inactive),8.53% (active),41.7% (inactive),10.7% (inactive)
NC(N)=Nc1ccc(Oc2cccc(NC(N)=Nc3ccc(I)cc3F)c2)cn1,52.2% (inactive),84.3% (inactive),53.1% (inactive),66.9% (inactive),40.6% (inactive),-3.49% (active),41.2% (inactive),57.9% (inactive),80.8% (inactive),39.7% (inactive),88.3% (inactive),46.1% (inactive),75.5% (inactive),62.8% (inactive),36.3% (inactive),47.3% (inactive),60.3% (inactive),75.6% (inactive)
NC(N)=Nc1ccc(Oc2cccc(NC(N)=Nc3ccc(I)cc3F)c2)cc1,77.4% (inactive),88.2% (inactive),80.4% (inactive),76.4% (inactive),65.9% (inactive),39% (inactive),66.8% (inactive),68.7% (inactive),86.4% (inactive),48.9% (inactive),97.6% (inactive),69.9% (inactive),83% (inactive),83.6% (inactive),36.4% (inactive),77.3% (inactive),62.6% (inactive),86.4% (inactive)
CS(=O)(=O)Nc1cc(-c2ccc3ncc(C#N)c(NCc4ccccc4F)c3c2)cnc1Cl,1.49% (active),14.6% (inactive),12.9% (inactive),0.205% (active),5.08% (active),-10.9% (active),14.1% (inactive),7.89% (active),11.4% (inactive),-24.7% (active),19% (inactive),13.2% (inactive),-35.6% (active),5.59% (active),7.96% (active),-21.7% (active),-11.5% (active),2.07% (active)
COc1ccc(/C=C(/C)c2ccc3ccc(OC)cc3[o+]2)c(O)c1,53.2% (inactive),70.9% (inactive),94.7% (inactive),92.1% (inactive),81.5% (inactive),66.7% (inactive),53.1% (inactive),102% (inactive),88.9% (inactive),115% (inactive),86.1% (inactive),31.9% (inactive),85.2% (inactive),72.7% (inactive),88.1% (inactive),94.2% (inactive),96.1% (inactive),89.7% (inactive)
CCN(CC)c1ccc2c(c1)Oc1nc(N)c(C#N)c(N)c1C2Sc1ccc(C)cc1 (centres undefined),-90% (active),-54.6% (active),-92.7% (active),-71% (active),-40.4% (active),-93.9% (active),-75.6% (active),-56.9% (active),-92.6% (active),-53.6% (active),-95.5% (active),0.301% (active),-92.9% (active),-87.3% (active),-52.7% (active),-93.3% (active),-97.8% (active),-74.2% (active)
O=C(c1ccc(O)cc1)[C@@H]1CN[C@@]2(C(=O)Nc3ccccc32)[C@H]1c1ccc(F)cc1,94.5% (inactive),96.2% (inactive),99.7% (inactive),99.5% (inactive),111% (inactive),101% (inactive),96.6% (inactive),108% (inactive),110% (inactive),116% (inactive),111% (inactive),88% (inactive),98.5% (inactive),93.6% (inactive),97.7% (inactive),101% (inactive),93.7% (inactive),114% (inactive)
C#Cc1ccc(C(=O)NCc2ccc(/C=C/C(=O)c3nccn3C)cc2)cc1,10% (inactive),31.9% (inactive),12.5% (inactive),27.5% (inactive),-45.4% (active),-0.611% (active),25.9% (inactive),13.4% (inactive),19.3% (inactive),22.8% (inactive),21% (inactive),18.8% (inactive),69.5% (inactive),16.1% (inactive),13.5% (inactive),20.7% (inactive),-17% (active),67.7% (inactive)
CC(c1ccccc1)N1CSc2nc3ncncc3n2C1 (centres undefined),24.1% (inactive),48.8% (inactive),40.9% (inactive),26.9% (inactive),51.2% (inactive),65.5% (inactive),38.2% (inactive),72% (inactive),29.6% (inactive),32.8% (inactive),33.3% (inactive),20.9% (inactive),38.2% (inactive),32.7% (inactive),28.4% (inactive),21.6% (inactive),23.5% (inactive),44.5% (inactive)
C=CCn1c(SCC(=O)Nc2ccc(C(=O)/C=C/c3ccc(C)cc3)cc2)nnc1-c1c[nH]c2ccccc12,97.7% (inactive),78.1% (inactive),97.1% (inactive),94.4% (inactive),102% (inactive),86.3% (inactive),81.3% (inactive),75.9% (inactive),103% (inactive),112% (inactive),98.4% (inactive),61.1% (inactive),95% (inactive),89% (inactive),79.4% (inactive),66.9% (inactive),90.9% (inactive),112% (inactive)
COc1ccccc1-n1cc(C#N)c(N)c1C(=O)c1ccc(Cl)cc1,90.8% (inactive),97.7% (inactive),103% (inactive),87.7% (inactive),87.8% (inactive),101% (inactive),22.4% (inactive),94.6% (inactive),104% (inactive),86.8% (inactive),93.8% (inactive),20.8% (inactive),59.5% (inactive),68.2% (inactive),85.2% (inactive),78.8% (inactive),91.8% (inactive),87.5% (inactive)
C#CCOc1ccc(/C=N\Nc2nc(-c3ccc(C)cc3)cs2)cc1OC,87.2% (inactive),86.8% (inactive),92.2% (inactive),98.5% (inactive),95.5% (inactive),73.3% (inactive),74.5% (inactive),88.6% (inactive),99.2% (inactive),94.6% (inactive),85.3% (inactive),69.6% (inactive),116% (inactive),88.6% (inactive),102% (inactive),92.4% (inactive),96.4% (inactive),93.3% (inactive)
Cc1ccc2c(c1)C13C(=C2Br)CCCN1C(=O)c1ccccc13 (centres undefined),92.8% (inactive),92.3% (inactive),97.5% (inactive),96.9% (inactive),105% (inactive),78.8% (inactive),80.8% (inactive),98.1% (inactive),84.3% (inactive),108% (inactive),102% (inactive),46.3% (inactive),85.3% (inactive),93.7% (inactive),90.6% (inactive),94.2% (inactive),98.4% (inactive),93.3% (inactive)
COc1cccc(/C=C(/C)c2ccc3cccc(OC)c3[o+]2)c1O,105% (inactive),103% (inactive),98.8% (inactive),106% (inactive),102% (inactive),91% (inactive),93.6% (inactive),102% (inactive),98.5% (inactive),118% (inactive),107% (inactive),97.2% (inactive),105% (inactive),89.8% (inactive),95.3% (inactive),101% (inactive),103% (inactive),110% (inactive)
CCOc1ccc(NC2=C(Cl)C(=O)c3nc(C)ccc3C2=O)cc1,-61% (active),-52.6% (active),32.4% (inactive),72.1% (inactive),13.4% (inactive),-87% (active),-61.6% (active),46.2% (inactive),8.39% (active),98.2% (inactive),-92.7% (active),-4.17% (active),-90.6% (active),-71.7% (active),32.3% (inactive),51% (inactive),-58.8% (active),-89.2% (active)
COc1ccc(NC(=O)Nc2ccc3c(ccn3C(=O)c3cccc(F)c3)c2)cc1,72.5% (inactive),69.2% (inactive),95.1% (inactive),91% (inactive),31.7% (inactive),71.6% (inactive),78.6% (inactive),53.9% (inactive),58.2% (inactive),104% (inactive),84.5% (inactive),86.1% (inactive),34.2% (inactive),78.6% (inactive),85.3% (inactive),90.4% (inactive),52% (inactive),84.2% (inactive)
O=C1CCC(N2C(=O)c3ccc(NS(=O)(=O)c4ccccc4OC(F)(F)F)cc3C2=O)C(=O)N1 (centres undefined),107% (inactive),44.7% (inactive),46.1% (inactive),6.09% (active),115% (inactive),-2.41% (active),69.3% (inactive),78.7% (inactive),47.6% (inactive),20.5% (inactive),108% (inactive),65.8% (inactive),7.28% (active),6.46% (active),43.2% (inactive),56.9% (inactive),79.7% (inactive),107% (inactive)
CN1CCN(Cc2ccc(NC(=O)c3cncc(C#Cc4cnc5ccc(OCC(C)(C)O)nn45)c3)cc2C(F)(F)F)CC1,-58.4% (active),-64.1% (active),-22.5% (active),-9.7% (active),-73.9% (active),-18.6% (active),-35.3% (active),-45.3% (active),-62.3% (active),-70% (active),-36.8% (active),8.57% (active),-67.6% (active),-11.1% (active),-50.4% (active),-2.58% (active),-83.1% (active),-16.8% (active)
COc1cccc(O)c1/C=C(/C)c1ccc2c(OC)cccc2[o+]1,103% (inactive),105% (inactive),103% (inactive),92.5% (inactive),109% (inactive),104% (inactive),98.5% (inactive),107% (inactive),101% (inactive),117% (inactive),111% (inactive),95.6% (inactive),96.8% (inactive),101% (inactive),100% (inactive),99.1% (inactive),93.2% (inactive),118% (inactive)
C=C(C=O)[C@@H]1CC[C@]2(C)[C@H](C(=O)C=C3[C@H]4C[C@](C)(C(=O)OC)CC[C@]4(C)CC[C@]32C)[C@@]1(C)CCC#N,4.93% (active),-53.6% (active),109% (inactive),41.2% (inactive),32.4% (inactive),-35.2% (active),52.5% (inactive),104% (inactive),13.6% (inactive),86.4% (inactive),6.32% (active),5.75% (active),-49.8% (active),-19% (active),32% (inactive),28.4% (inactive),-29.1% (active),-13.6% (active)
CS(=O)(=O)Nc1cc(-c2ccc3ncc(C#N)c(Nc4cccc(Cl)c4F)c3c2)cnc1Cl,8.28% (active),10.4% (inactive),-10.2% (active),-8.87% (active),6.34% (active),-25% (active),1.54% (active),4.61% (active),4.98% (active),-74.5% (active),11.9% (inactive),21.8% (inactive),-32.5% (active),-8.64% (active),-10.1% (active),-10.9% (active),-24.4% (active),2.63% (active)
